The list is not random: actives were taken first. Their share in the collection is about 2.3%.
ADAM17 inh: inhibitors of human ADAM17; P78536; recombinant ADAM17, EDANS/DABCYL FRET peptide cleavage; inhibition, % at 6.95 µM; hit rate 0.83% among 370,000;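 active = inhibition above the mean of compounds lying between control limits plus 3 SD, set per campaign, cut at about 8.5% in these data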;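 also: 0% = DMSO-only wells as the low control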
Target sequence (P78536 215-824 limits assumed): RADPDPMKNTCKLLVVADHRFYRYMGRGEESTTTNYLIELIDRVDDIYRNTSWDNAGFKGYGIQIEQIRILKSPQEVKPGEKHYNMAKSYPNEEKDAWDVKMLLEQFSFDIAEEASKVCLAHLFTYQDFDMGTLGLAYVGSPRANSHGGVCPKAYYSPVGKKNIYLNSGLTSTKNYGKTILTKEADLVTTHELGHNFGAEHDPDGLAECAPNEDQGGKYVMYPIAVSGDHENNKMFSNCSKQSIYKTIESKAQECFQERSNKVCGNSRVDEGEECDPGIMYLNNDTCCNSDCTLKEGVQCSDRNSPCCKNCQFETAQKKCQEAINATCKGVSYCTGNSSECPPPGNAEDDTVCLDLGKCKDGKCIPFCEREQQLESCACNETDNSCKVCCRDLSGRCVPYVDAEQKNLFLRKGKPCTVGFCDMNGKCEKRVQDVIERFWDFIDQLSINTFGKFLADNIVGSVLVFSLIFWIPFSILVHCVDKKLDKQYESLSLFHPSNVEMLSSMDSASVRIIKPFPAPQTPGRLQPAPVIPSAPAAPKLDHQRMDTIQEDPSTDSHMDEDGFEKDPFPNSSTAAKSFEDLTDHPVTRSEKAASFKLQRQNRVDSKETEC
V-ATPase pHluor: yeast V-ATPase proton transport regulation by pHLuorin; S. cerevisiae, pHLuorin cytosolic pH fluorescence; response, % at 10 µM; hit rate 0.37% among 350,000; AID 504577; in the data active = response mostly above about 7.3%, no sharp cut-off; inactive = mostly below about 5.4%; also: actives read high
ADAM10 inh: inhibits human ADAM10; O14672; recombinant ADAM10, EDANS/DABCYL FRET peptide cleavage, 3 h; inhibition, % at 7 µM; hit rate 0.62% among 370,000; AID 720582;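 active = inhibition above a per-campaign cutoff equal to the mean of compounds falling between control-based bounds plus 3 SD, cut at about 20% in these data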;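 also: 0% = DMSO wells while the 100% control is not disclosed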
proKLK7 act: activators of human kallikrein-7 zymogen; purified proKLK7, EDANS-DABCYL substrate fluorescence; 100% is mature enzyme control, 0% vehicle; P49862; hit rate 0.9% among 370,000; activation, % at 7 µM; AID 652039;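 active = activation above the mean of all tested compounds plus 3 SD, computed per campaign excluding outliers beyond control limits, cut at about 13% in these data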
KLK7 act conf: proKLK7 activation, confirmation; shares compounds with proKLK7 act; purified proKLK7, EDANS-DABCYL substrate fluorescence; scaled: vehicle 0, mature enzyme 100; activation, % at 7 µM; hit rate 68% among 3,200; AID 686949;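 active = activation, as change over the incubation, above the mean of all tested compounds plus 3 SD, cut at about 13% in these data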
EDANS interfere: optically interferes with EDANS-DABCYL signal, flagging KLK7 hits; shares compounds with proKLK7 act; EDANS-DABCYL substrate fluorescence interference, no enzyme, 4 h; solvent 0%, active enzyme control 100%; activation, % at 7 µM; hit rate 80% among 3,200; AID 686952;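 active = activation above the all-compound mean plus 3 SD, ignoring values outside control-based bounds, cut at about 4.8% in these data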;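 also: value is the 4 h activation minus the activation read at time zero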
K7 EDANS ctr: counter-screen for kallikrein-7 activators: EDANS-DABCYL interference, dose response | shares compounds with proKLK7 act | EDANS-DABCYL peptide fluorescence interference, no enzyme | EC50, µM | hit rate 20% among 250;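 active = compounds that raise the fluorescence signal in this interference counterscreen, with EC50 at or below 10 µM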;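 also: intact quenched peptide substrate alone read at 355 nm excitation and 520 nm emission; signal is fluorescence gain from T0 to T4 after four hours at room temperature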
* marks the source's active call; other numbers are inactive results; i = inactive; . = not tested or not shown.

SMILES	ADAM17 inh	V-ATPase pHluor	ADAM10 inh	proKLK7 act	KLK7 act conf	EDANS interfere	others
CCCN1C(=O)c2ccccc2NC1c1ccc(OC)cc1O (stereo unspecified)	-318.0	-1.6	i	18.6*	15.0*	15.8*
Cc1coc2cc3oc(=O)c(CC(=O)N(C)CC(=O)O)c(C)c3cc12	-271.5	1.1	i	13.5*	13.7*	17.4*
CC(C)CNC(=O)OCc1cn(Cc2ccccc2F)nn1	0.0	.	-2.4	-0.5	.	.
CCC(CO)Nc1cccc2c1S(=O)(=O)N(Cc1cn(Cc3ccc(Cl)cc3)nn1)Cc1ccccc1O2 (stereo unspecified)	0.9	.	-11.2	0.3	.	.
C[C@H]1[C@H](NC(=O)c2ccc(Cl)cc2)CC[C@@]23CCCN2C(=O)CCC[C@@H]13	-4.2	.	-2.2	.	.	.
O=C(O)CCc1nn2c3ccccc3nc2n(CCN2CCCCC2)c1=O	-67.4	-2.1	-225.8	56.6*	14.9*	12.6*	K7 EDANS ctr=i
COc1ccccc1Oc1c(C)oc2c(CN3CCN(C)CC3)c(O)ccc2c1=O	i	.	i	76.8*	69.1*	76.3*
COC(=O)C1=CN(C(C)C)C=C(C(=O)OC)C1c1cccc(OC)c1	i	-3.4	i	38.6*	3.5	-4.5
Cc1ccc(C=Nc2ccccc2C(N)=O)cc1	-388.9	-1.6	i	18.7*	40.5*	31.1*	K7 EDANS ctr=>69.5
CC(C)CN(CC(C)C)C(=O)c1ccc2c(c1)NC(=O)C(C)(C)O2	1.0	.	-6.0	-0.3	.	.
O=C1c2ccccc2NC(c2cccc(O)c2)N1c1ccccc1 (stereo unspecified)	-267.4	0.5	i	44.4*	12.1	15.1*
C[C@H](CO)N1C[C@H](C)[C@H](CN(C)S(C)(=O)=O)OCc2ccccc2-c2c(n(C)c3ccccc23)C1=O	-4.1	-1.7	-15.4	-0.2	.	.
CCOC(=O)c1sc(NC(=O)c2ccccc2)cc1C	-112.0	-0.5	-332.4	16.4*	-1.4	-1.1
C[C@H]1CN([C@@H](C)CO)C(=O)CCCn2nncc2CO[C@@H]1CN(C)CC1CC1	-3.0	.	-3.8	0.1	.	.
O=C(C(=O)N1CCN(S(=O)(=O)c2ccc(Cl)cc2)CC1)c1cccc(C(F)(F)F)c1	-2.9	.	-0.4	0.2	.	.
Cc1cc(N2CCN(CC(C)(C)O)C[C@H]2C)ccc1N1CCN(CC(C)(C)O)[C@H](C)C1	-3.5	.	-12.1	0.6	.	.
COc1ccc(OC)c(/C=N/NC(=O)CC2C(=O)NN=C2C)c1 (stereo unspecified)	-305.6	2.3	i	77.4*	44.6*	39.4*
CC1(Cc2ccccc2OC(F)(F)F)C(=O)Nc2ccc(OC(F)(F)F)cc21 (stereo unspecified)	4.7	.	16.0	0.0	.	.
N=C1/C(=C\c2coc3ccccc3c2=O)C(=O)N=C2SC(c3ccncc3)=NN12	-53.6	-2.3	-132.1	42.9*	46.9*	38.5*	K7 EDANS ctr=i
CC(=O)Nc1cncc(-c2ccc(CN(C)C)cc2)n1	-10.9	.	-31.9	1.1	.	.
COc1ccc(/C=N/NC(=O)c2nnn(-c3nonc3N)c2-c2cccs2)cc1OC	-9.8	-0.5	-22.3	32.1*	216.8*	352.8*
COc1cccc(-c2nc3ccccc3s2)c1O	-5.2	-3.3	-10.8	25.4*	-3.2	-3.6
CCOC(=O)c1cnn2c(C(F)(F)F)cc(-c3ccccc3)nc12	-30.3	0.8	-94.5	18.6*	-68.8	-73.3
C[C@H]1[C@@H](NC(=O)C#Cc2ccccc2)CC[C@@]23CCCN2C(=O)CCC[C@@H]13	0.8	.	-0.4	.	.	.
COc1ccc(OC)c(/C=N/NC(=O)C(=O)N2CCCC2)c1	-6.4	-1.6	-19.0	59.1*	47.9*	46.2*
SMILES	ADAM17 inh	V-ATPase pHluor	ADAM10 inh	proKLK7 act	KLK7 act conf	EDANS interfere	others
CCOC(=O)c1cc2c(=O)n3ccccc3nc2n(C(C)C)c1=NC(=O)c1ccncc1	i	-1.9	i	37.2*	56.2*	61.6*
O=C1NC(c2ccccc2O)Nc2ccccc21 (stereo unspecified)	-149.5	1.2	-397.1	22.3*	10.9	16.9*
Cc1cccc(-c2cc(N3CCCN(C)CC3)n3nccc3n2)c1	-153.5	.	i	28.5*	-3.4	-3.0
COc1ccc(NC(=O)c2ccc3c(c2)NC(=O)CS3)cc1S(=O)(=O)Nc1ccc(Br)cc1	1.1	-1.5	12.7	0.5	.	.
Clc1ccc2nc(-c3ccc4c(c3)OCO4)cn2c1	-230.2	-4.6	i	14.3*	7.2	7.8*
CC(=O)N1CCC2(CC1)CC(=O)c1cc(OCC(=O)NCc3ccco3)ccc1O2	-339.5	-2.3	i	27.7*	48.4*	49.3*
C/C=C/c1ccc([C@H]2[C@@H](CN(CC(C)C)S(=O)(=O)c3ccccc3[N+](=O)[O-])N(C(=O)Nc3cccc(OC)c3)[C@H]2CO)cc1	3.5	.	10.3	-0.3	.	.
Cc1ccc(OCc2nnc(SCC(=O)Nc3ccc(S(=O)(=O)Nc4cc(C)nc(C)n4)cc3)n2Cc2ccco2)cc1	3.0	.	-8.8	-0.3	.	.
C=Cc1ccc(C(=O)N2CCC(n3nnc4ncccc43)CC2)cc1	0.3	.	-1.3	0.4	.	.
O=C(N[C@H](C(=O)N1CCC[C@H]1C(=O)NC1CCCC1)C1CCCCC1)c1ccc(Cl)c(Cl)c1	2.6	.	-0.3	0.5	.	.
CC(=O)Nc1c2c(nn1-c1ccccc1C)CSC2	0.8	1.5	-10.9	-0.2	.	.
Cc1nc2ccc(C(=O)N3CCN(C(=O)OCc4ccccc4)CC3)cc2n1C1CCCC1	-4.3	.	-6.5	-0.1	.	.
O=C(CCCN1CCN(c2ccccc2)CC1)c1ccc(F)cc1	6.4	1.3	-5.2	-0.6	.	.
O=C(O)CCN1c2cccc3cccc(c23)S1(=O)=O	-87.1	-1.4	-247.6	15.6*	18.7*	11.3*	K7 EDANS ctr=>69.5
C=C(C)C1CC=C(C)/C(=N\NC(=O)CNc2cccc3ccccc23)C1 (stereo unspecified)	-116.2	-3.8	-352.5	24.9*	6.2	6.8*
COc1cccc(Nc2ccc(C(=O)O)cc2N)c1	-134.0	-2.1	-406.6	30.3*	2.9	0.1
COc1ccc(C2Nc3ccccc3NC3=C2C(=O)CC(C)(C)C3)cc1 (stereo unspecified)	-7.9	3.0	-17.9	-7.7	.	.
CCC(C)C(=O)Nc1nnc(SCC(=O)Nc2ccc(F)cc2)s1 (stereo unspecified)	-3.4	-1.3	2.4	0.0	.	.
Cc1ccccc1-c1cnc(C(O)c2ccc(C(C)(C)C)cc2)[nH]1 (stereo unspecified)	2.9	.	-1.6	0.9	.	.
O=C(NC1CC1)c1cc2c(s1)-c1ccccc1OC2	i	2.1	i	47.4*	74.8*	86.8*
COc1ccc(NC(=O)c2cccc(C#N)c2)cc1NS(=O)(=O)c1ccc(F)cc1	-0.3	0.4	4.0	1.0	.	.
CC(OC(=O)c1ccc(C(C)(C)C)cc1)C(=O)NC1CCCCC1C (stereo unspecified)	-1.8	2.3	-9.4	0.1	.	.
O=C(C=Cc1ccco1)c1cc(Cl)ccc1O	-7.5	-8.1	-21.7	35.3*	-0.1	1.4

High-throughput results (PubChem)
